# Experimental data from PubChem BioAssay AID493201 (National Center for Advancing Translational Sciences (NCATS), 2011).
# Results filed as inconclusive are left out. A call without a number means that no potency is given here. Active and inactive are the calls of the source. Calls come from the whole dose curve; as a rule, active = well fitted activation curve with a large enough effect; inconclusive = small, poorly fitted or top-dose-only effect; inactive = no such curve, though single readings can be large or run the other way.
# Assay: qHTS Assay for Identifying a Potential Treatment of Ataxia-Telangiectasia: Secondary assay (no NCS) hit validation;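 note: phosphorylated KAP1 signal as a proxy for ATM-like kinase activity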
# Conditions: A-T patient fibroblasts, AlphaLISA, no DNA damage added, 90 min; series mostly up to 76.9 µM
# Summary of the method: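 hTERT-immortalized A-T patient fibroblasts (F2112), 500 cells/well, exposed to compounds at up to 76.7 uM final without NCS at 37C. KAP-1 phosphorylation measured by AlphaLISA after lysis and 6 h detection at 25C.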
# Potency is the fitted concentration of half-maximal effect.
row,SMILES,Potency
1,O=C(CNCc1cccs1)Nc1cc(S(=O)(=O)N2CCCC2)ccc1Cl,inactive
2,Cc1cccc(NC(=O)/C(C#N)=C/c2ccc(F)cc2)n1,1840 nM (active)
3,CCN(c1ccccc1)S(=O)(=O)c1ccc(Cl)c(C(=O)N(CC2CCCO2)C2CCS(=O)(=O)C2)c1 (centres undefined),14600 nM (active)
4,Cc1ccc(C)c(-c2csc(Nc3ncccn3)n2)c1,inactive
5,O=C(O)CCC(=O)NN1C(=O)c2ccccc2NC1c1ccco1 (centres undefined),inactive
6,OC1(CC#CCN2CCCCC2)c2ccccc2-c2ccccc21,inactive
7,COc1cccc(OCCc2c(C)n[nH]c2C)c1,inactive
8,O=C1/C(=C/c2ccc(N3CCOCC3)o2)SC(=Nc2ccccc2)N1CCc1c[nH]c2ccccc12,inactive
9,CCOC(=O)Cc1csc(NC(=O)CSc2nnc(C(C)C)n2C)n1,inactive
10,CCc1ccc(NC(=O)CNCc2ccc(OC)c(OC)c2)cc1,inactive
11,CC(=O)Nc1ccc(S(=O)(=O)NCC2(N3CCOCC3)CCCCC2)cc1,inactive
12,Cc1ccnc(NC(=O)c2ccccc2NC(=O)c2ccccc2)c1,inactive
13,CN(C)S(=O)(=O)c1cccc(C(=O)N=C2N=C3C=CC(Cl)=CN3Cc3ccccc32)c1,inactive
14,O=C(C[n+]1cccc2ccccc21)c1ccc(NC(=O)c2ccccc2)cc1,inactive
15,CC(C)c1ccc(-c2cc(C(=O)N3CCOCC3)c3cc(Br)ccc3n2)cc1,inactive
16,CCOc1cccc(/C=C/c2ccc3cccc(O)c3n2)c1OC,inactive
17,CCC(C)NC(=O)c1cn(CCOC)c(=O)c2c1c1ccccc1n2C (centres undefined),inactive

row,SMILES,Potency
1,Cc1ccc(C2(C)NC(=O)N(CC(=O)Nc3ccccc3N3CCCC3)C2=O)cc1 (centres undefined),inactive
2,C=CS(=O)(=O)c1sc(Cl)c(N2CCOCC2)c1[N+](=O)[O-],inactive
3,O=C(NCc1ccccc1)c1cccnc1Sc1ccccc1,inactive
4,CCCN1C2CCCC1CC(NC(=S)Nc1cccc(C)c1C)C2 (centres undefined),inactive
5,O=C(O)c1ccc(/C=C/c2nc3ccccc3c(=O)[nH]2)cc1,inactive
6,CC(C)(C)n1nc2c(c1NC(=O)C1CC(=O)N(c3ccc(Cl)cc3)C1)CS(=O)(=O)C2 (centres undefined),inactive
7,CCOC(=O)N1CCC(NC(=O)C2CCN(S(=O)(=O)c3cccc4cccnc34)CC2)CC1,inactive
8,CNC(=S)N(CCc1c(C)[nH]c2ccc(Cl)cc12)Cc1cccnc1,inactive
9,CCOc1ccc(NC2=NCC(=O)N2Cc2cccs2)cc1,inactive
10,O=C1C(Cl)=C(Nc2ccc3cn[nH]c3c2)C(=O)c2ccccc21,1300 nM (active)
11,COc1ccc(C2NC(=S)NC3=C2N2CCC3CC2)cc1 (centres undefined),1160 nM (active)
12,COc1cc(/C=C2\CCOC2=O)cc(OC)c1OC,inactive
13,Nc1ccc2ncccc2c1,inactive
14,CCOc1cccc(-c2nnc(SCC(=O)Nc3cc(C)ccc3OC)n2N)c1,inactive
15,O=C(/C(=C/c1ccc(Cl)cc1)c1nc2ccccc2[nH]1)c1cccs1,inactive
16,O=[N+]([O-])c1ccc(F)cc1F,32800 nM (active)
17,Clc1cccc(CN2CCC(Cc3ccccc3)CC2)c1,inactive
